Results taken from the supplement of paper PMC6089552.
Hit rate of the full screen: of about 3,200 compounds, about 300 (9.4%) showed activity. This is one part of a sample in which actives are shown more often than they occur.

Tested on: A673/TR/shEF
Assay: cell viability (LOESS-normalised, relative to median of negative controls) (log2 ratio); higher = more viable cells (less compound effect), active = hit call of the paper (over 3 MAD below the median)
Conditions: treatment time: 72 h
Outline: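 For three days, A673/TR/shEF Ewing sarcoma cells in 384-well plates (1,500 per well) were treated with library compounds at two or more concentrations or with DMSO controls, after doxycycline had been added or withheld 24 h beforehand to induce EWS-FLI1 shRNA knockdown. Viability was read by CellTiter-Glo luminescence on an Envision reader. The data were LOESS-corrected per plate, divided by the median of negative controls and log2-transformed.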

[1] = 0.25 µM, library screen: screen2, EWS-FLI1 expression: high (no doxycycline)
[2] = 0.25 µM, library screen: screen2, EWS-FLI1 expression: low (doxycycline-induced shRNA knockdown)
[3] = 2.5 µM, library screen: screen2, EWS-FLI1 expression: high (no doxycycline)
[4] = 2.5 µM, library screen: screen2, EWS-FLI1 expression: low (doxycycline-induced shRNA knockdown)
[5] = 0.25 µM, library screen: screen1, EWS-FLI1 expression: high (no doxycycline)
[6] = 0.25 µM, library screen: screen1, EWS-FLI1 expression: low (doxycycline-induced shRNA knockdown)
[7] = 2.5 µM, library screen: screen1, EWS-FLI1 expression: high (no doxycycline)
[8] = 2.5 µM, library screen: screen1, EWS-FLI1 expression: low (doxycycline-induced shRNA knockdown)
[9] = 0.103 µM, library screen: screen3, EWS-FLI1 expression: high (no doxycycline)
[10] = 0.103 µM, library screen: screen3, EWS-FLI1 expression: low (doxycycline-induced shRNA knockdown)
[11] = 0.308 µM, library screen: screen3, EWS-FLI1 expression: high (no doxycycline)
[12] = 0.308 µM, library screen: screen3, EWS-FLI1 expression: low (doxycycline-induced shRNA knockdown)
[13] = 0.926 µM, library screen: screen3, EWS-FLI1 expression: high (no doxycycline)
[14] = 0.926 µM, library screen: screen3, EWS-FLI1 expression: low (doxycycline-induced shRNA knockdown)
[15] = 2.8 µM, library screen: screen3, EWS-FLI1 expression: high (no doxycycline)
[16] = 2.8 µM, library screen: screen3, EWS-FLI1 expression: low (doxycycline-induced shRNA knockdown)
[17] = 8.3 µM, library screen: screen3, EWS-FLI1 expression: high (no doxycycline)
[18] = 8.3 µM, library screen: screen3, EWS-FLI1 expression: low (doxycycline-induced shRNA knockdown)
[19] = 25 µM, library screen: screen3, EWS-FLI1 expression: high (no doxycycline)
[20] = 25 µM, library screen: screen3, EWS-FLI1 expression: low (doxycycline-induced shRNA knockdown)
[21] = 0.025 µM, library screen: screen2, EWS-FLI1 expression: high (no doxycycline)
[22] = 0.025 µM, library screen: screen2, EWS-FLI1 expression: low (doxycycline-induced shRNA knockdown)
[23] = 25 µM, library screen: screen2, EWS-FLI1 expression: high (no doxycycline)
[24] = 25 µM, library screen: screen2, EWS-FLI1 expression: low (doxycycline-induced shRNA knockdown)

Measured: cell viability (log2)

NC(C(=O)O)c1cccc(O)c1 (stereo unspecified)
inactive: [1] 0.144 | [2] 0.0441 | [3] 0.145 | [4] 0.0975

C[C@@H]1CC[C@@]23CCC4(C)[C@@](C=CC5[C@@]6(C)CC[C@H](O)C(C)(C)C6CC[C@]54C)(OC2=O)C3[C@H]1C (stereo partly specified)
inactive: [5] 0.00363 | [6] -0.0167 | [7] 0.0828 | [8] -0.0285

COCCOC(=O)C1=C(C)NC(=S)NC1c1ccccc1 (stereo unspecified)
inactive: [5] 0.0342 | [6] 0.00808 | [7] 0.0869 | [8] 0.0951

C=C(C)C1Cc2c(cc3oc(CO)cc(=O)c3c2O)O1 (stereo unspecified)
inactive: [5] 0.0482 | [6] -0.012 | [7] 0.067 | [8] 0.013

CC[C@@]1(O)C(=O)OCc2c1cc1n(c2=O)Cc2cc3cc(O)ccc3nc2-1
active: [5] -1.78 | [6] -0.267 | [7] -4.23 | [8] -1.06

CCc1c2c(nc3ccc(OC(=O)N4CCC(N5CCCCC5)CC4)cc13)-c1cc3c(c(=O)n1C2)COC(=O)[C@]3(O)CC
inactive: [9] 0.00275 | [10] 0.0626 | [11] -0.0633 | [12] 0.00509 | [14] 0.026
active: [13] -0.241 | [15] -1.31 | [16] -0.173 | [17] -1.95 | [18] -0.414 | [19] -2.57 | [20] -0.647

CC[C@@]1(O)C(=O)OCc2c1cc1n(c2=O)Cc2cc3c(CN(C)C)c(O)ccc3nc2-1
inactive: [10] -0.0171
active: [9] -0.373 | [11] -1.79 | [12] -0.321 | [13] -2.4 | [14] -0.459 | [15] -3.72 | [16] -0.844 | [17] -4.21 | [18] -1.11 | [19] -4.26 | [20] -1.44

C=CC(C)(O)CC/C=C(\C)CCC=C(C)C (stereo unspecified)
inactive: [5] 0.0873 | [6] 0.0984 | [7] 0.22 | [8] 0.113

COc1cc(OC)c(C2NC(=S)NC(C)=C2C(=O)Nc2ccccc2Cl)cc1OC (stereo unspecified)
inactive: [5] 0.0713 | [6] 0.0952 | [7] 0.0303 | [8] 0.0128

CC(C)C[C@H](NC(=O)OCC1c2ccccc2-c2ccccc21)C(=O)O
inactive: [5] 0.0635 | [6] 0.0579 | [7] 0.116 | [8] -0.00318

CC(C)CCCC(C)C1CCC2C3CCC4CC(=O)CCC4(C)C3CCC12C (stereo unspecified)
inactive: [5] 0.027 | [6] 0.0292 | [7] 0.169 | [8] 0.017

C/C1=C\CC/C(C)=C/CC(C)(C)/C=C/C1
inactive: [5] 0.0853 | [6] 0.0875 | [7] 0.112 | [8] 0.0862

Cc1ccc(C(C)C)cc2c(C)ccc1-2
inactive: [5] 0.0556 | [6] -0.0467 | [7] 0.0686 | [8] 0.0228

C=C1CCC2C(CC2(C)C)C(=C)CCC1=NO (stereo unspecified)
inactive: [5] 0.105 | [6] 0.00367 | [7] 0.133 | [8] 0.0769

CC(C)=CCc1c(O)cc(C)oc1=O
inactive: [5] 0.0912 | [6] -0.0147 | [7] 0.109 | [8] -0.0401

O=c1[nH]cc(F)c(=O)[nH]1
inactive: [21] 0.207 | [22] 0.0564 | [9] 0.0782 | [10] 0.0161 | [5] 0.0591 | [6] -0.00519 | [1] 0.172 | [2] 0.0764 | [11] 0.113 | [12] 0.0726 | [13] 0.13 | [14] 0.0535 | [7] 0.0991 | [8] 0.0157 | [3] 0.104 | [4] 0.00707 | [15] 0.139 | [16] 0.018 | [17] 0.0774 | [18] 0.0748 | [24] -0.051 | [19] -0.0664 | [20] -0.00616
active: [23] -0.375

CN1C[C@H](O)[C@@H](O)[C@H](O)[C@H]1CO
inactive: [1] -0.0352 | [2] 0.0677 | [3] 0.0611 | [4] 0.0287

CCC1(c2ccccc2)C(=O)NCNC1=O
inactive: [9] 0.0813 | [10] 0.0528 | [5] 0.0645 | [6] 0.0903 | [1] 0.00606 | [2] 0.00378 | [11] 0.122 | [12] 0.128 | [13] 0.168 | [14] 0.0786 | [7] 0.179 | [8] 0.204 | [15] 0.146 | [16] 0.0526 | [17] 0.0966 | [18] 0.0601 | [19] 0.121 | [20] 0.121
active: [3] -0.197 | [4] -0.337

CCC1(c2ccccc2)NC(=O)N(C)C1=O (stereo unspecified)
inactive: [5] 0.0606 | [6] 0.0208 | [7] 0.107 | [8] 0.103

O=C1NC(=O)C(c2ccccc2)(c2ccccc2)N1
inactive: [9] 0.0587 | [10] -0.0104 | [5] 0.0952 | [6] 0.161 | [1] 0.143 | [2] 0.0547 | [11] 0.0798 | [12] 0.0371 | [13] 0.05 | [14] 0.0456 | [7] 0.145 | [8] 0.128 | [3] 0.044 | [4] 0.0796 | [15] 0.0207 | [16] 0.0711 | [17] -0.00351 | [18] 0.0628 | [19] 0.0771 | [20] 0.0956

N#Cc1c2c(c(NCCCO)n3c1nc1ccccc13)CCC2
inactive: [5] 0.146 | [6] 0.012 | [7] 0.0888 | [8] -0.0597

COc1cc(O)c2c(=O)cc(C)oc2c1CC=C(C)C
inactive: [5] 0.113 | [6] 0.0803 | [7] 0.117 | [8] 0.16

COc1ccc(C(=O)c2ccc(O)cc2O)c(O)c1
inactive: [5] 0.0224 | [6] 0.0701 | [7] 0.116 | [8] 0.108

COc1ccc(CN2CCN(Cc3cccc([N+](=O)[O-])c3)CC2)cc1OC
inactive: [5] 0.0511 | [6] 0.032 | [7] 0.111 | [8] 0.138

COc1cc2c(cc1OC)-c1cc3ccc(OC)c(OC)c3c[n+]1CC2
inactive: [5] 0.021 | [6] 0.0361 | [7] -0.0191 | [8] 0.0646

COc1ccc2c(=O)c(-c3cc4c(cc3OC)OCO4)coc2c1
inactive: [5] 0.0588 | [6] -0.078 | [7] 0.0766 | [8] 0.0171

COc1ccc2cc3[n+](cc2c1OC)CCc1cc2c(cc1-3)OCO2
inactive: [21] 0.0792 | [22] 0.0888 | [5] 0.0876 | [6] 0.0916 | [1] 0.139 | [2] 0.0365 | [7] -0.0264 | [8] 0.141 | [4] -0.00212
active: [3] -0.318 | [23] -1.53 | [24] -0.365

COC1=CC(=O)C(O)=C/C1=C/C=C/c1ccccc1
inactive: [5] 0.0854 | [6] 0.141 | [7] 0.097 | [8] 0.125

N#CC(=C(/N)Sc1ccccc1N)/C(C#N)=C(\N)Sc1ccccc1N
inactive: [1] 0.102 | [2] 0.0572 | [3] -0.0299 | [4] -0.0332

N#CC(=C(N)Sc1ccccc1N)C(C#N)=C(N)Sc1ccccc1N
0.299: 0.025 µM, library screen: screen1, EWS-FLI1 expression: high (no doxycycline)
active: [7] -0.31 | 25 µM, library screen: screen1, EWS-FLI1 expression: high (no doxycycline) -0.459
inactive: 0.025 µM, library screen: screen1, EWS-FLI1 expression: low (doxycycline-induced shRNA knockdown) -0.0593 | [5] 0.259 | [6] 0.136 | [8] 0.171 | 25 µM, library screen: screen1, EWS-FLI1 expression: low (doxycycline-induced shRNA knockdown) 0.0799

FC(F)(F)c1cc(CO[C@H]2CCCN[C@H]2c2ccccc2)cc(C(F)(F)F)c1
inactive: [1] 0.151 | [2] 0.112 | [3] 0.041 | [4] 0.077

CC(=O)O.CC(=O)O.[Cd]
inactive: [5] 0.129 | [6] -0.0033 | [7] 0.0042 | [8] -0.0745

CC(=O)O[C@@H]1c2c(ccc3ccc(=O)oc23)OC(C)(C)[C@@H]1OC(=O)CC(C)C
inactive: [5] 0.0407 | [6] -0.0116 | [7] 0.121 | [8] 0.0173

CC(=O)OC(CC(=O)[O-])C[N+](C)(C)C (stereo unspecified)
inactive: [5] 0.00442 | [6] 0.0665 | [7] 0.0316 | [8] -0.00031
